PMC4336329 (PLoS ONE, 2015)
Among all 310,000 compounds or so, about 14,000 (4.5%) showed an effect of 50% or more. Effects have a minus sign here. What follows is part of a selection rich in strong results, with near analogues and random picks from the rest.

Target: human ether-à-go-go-related gene (hERG) potassium channel (human, UniProt Q12809)
Test: primary screen, population patch clamp on CHO cells stably expressing hERG; higher = less effect of the substance
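Also: peak tail current of the secondary pulse compared with the same well before compound.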

human ether-à-go-go-related gene (hERG) potassium channel, sequence (Q12809 whole entry, looked up): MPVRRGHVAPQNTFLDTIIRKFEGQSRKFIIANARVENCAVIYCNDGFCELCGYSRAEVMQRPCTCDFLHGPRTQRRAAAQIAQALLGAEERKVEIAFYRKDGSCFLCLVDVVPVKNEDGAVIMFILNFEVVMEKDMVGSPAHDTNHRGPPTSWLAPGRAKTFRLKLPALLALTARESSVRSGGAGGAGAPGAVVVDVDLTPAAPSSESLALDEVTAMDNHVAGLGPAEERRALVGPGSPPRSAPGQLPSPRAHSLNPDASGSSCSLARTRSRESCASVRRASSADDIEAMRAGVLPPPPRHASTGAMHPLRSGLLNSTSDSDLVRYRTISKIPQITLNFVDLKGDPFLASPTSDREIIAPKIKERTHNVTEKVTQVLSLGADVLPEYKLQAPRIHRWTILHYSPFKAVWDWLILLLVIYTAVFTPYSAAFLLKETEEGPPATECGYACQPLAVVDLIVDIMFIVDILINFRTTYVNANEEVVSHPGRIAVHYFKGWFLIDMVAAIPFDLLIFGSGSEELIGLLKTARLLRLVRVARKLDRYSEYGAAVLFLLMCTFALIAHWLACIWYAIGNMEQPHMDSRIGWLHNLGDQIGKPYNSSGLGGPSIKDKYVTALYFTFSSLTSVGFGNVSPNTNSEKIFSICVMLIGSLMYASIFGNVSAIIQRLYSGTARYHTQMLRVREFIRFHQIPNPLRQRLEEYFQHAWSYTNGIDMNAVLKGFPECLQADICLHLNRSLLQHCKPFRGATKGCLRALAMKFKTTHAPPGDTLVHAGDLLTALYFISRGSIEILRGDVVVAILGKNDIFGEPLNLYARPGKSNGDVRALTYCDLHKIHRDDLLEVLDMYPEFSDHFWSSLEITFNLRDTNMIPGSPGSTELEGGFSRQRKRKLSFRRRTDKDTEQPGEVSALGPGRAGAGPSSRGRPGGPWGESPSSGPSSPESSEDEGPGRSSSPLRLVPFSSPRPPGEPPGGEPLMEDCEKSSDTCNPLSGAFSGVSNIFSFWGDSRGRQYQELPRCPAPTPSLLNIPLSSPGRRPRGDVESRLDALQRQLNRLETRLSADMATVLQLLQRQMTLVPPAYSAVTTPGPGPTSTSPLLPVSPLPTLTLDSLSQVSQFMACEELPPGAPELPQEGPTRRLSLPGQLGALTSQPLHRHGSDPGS

SMILES	hERG current change (%, negative = inhibition) at 10uM [%]
COc1ccc(S(=O)(=O)N2CCN(C/C=C/c3ccccc3)CC2)cc1NC(C)=O	-77.9
COc1ccc(NC(C)(C)c2nnnn2-c2c(C)cccc2C)cc1	-4.2
O=C(c1cnc2n(c1=O)CCS2)N1CCN(c2ccccc2F)CC1	-5.65
CN(C)c1ccc(CNc2ccc3c(c2)ncn3C(C)(C)C)cc1	-27.2
O=S(=O)(c1ccc(F)cc1)N1CCN=C1SCc1cccnc1	-27.6
Cl.N=c1sccn1CC(=O)Nc1cc(S(=O)(=O)N2CCCC2)ccc1Cl	-39.5
COCCn1c(SCC(=O)N2CCCCC2)nc2c([nH]c3ccccc32)c1=O	-20.5
COc1ccc(C)cc1-n1c(SCC(=O)Nc2cccc(C(=O)O)c2)nc2ccccc2c1=O	12
CC(C)OC(=O)CCCNc1ccc([N+](=O)[O-])cc1[N+](=O)[O-]	-41.4
O=C(Nc1cccc(-c2cccc(F)c2)c1)C1CCN(Cc2ccco2)CC1	-67.5
CC(C)OCCCNC(=O)C1CCC(CNS(=O)(=O)c2ccccc2)CC1 (stereo not shown)	-7.62
CS(=O)(=O)N(CC(=O)NCc1ccncc1)C1CCCCC1	1.91
O=C(NCCCl)Nc1cccnc1Cl	12.2
CC(CN1C(C)CCCC1C)OC(=O)c1cccc(F)c1.Cl (stereo not shown)	-13
O=C(Nn1cnnc1)c1ccc(Br)s1	13.9
Cn1c(SCC(=O)Nc2ccccc2O)nnc1-c1ccco1	-27.4
Cc1ccc(S(=O)(=O)N2CCCOC2CNC(=O)C(=O)NCc2ccc3c(c2)OCO3)cc1 (stereo not shown)	-13.4
CS(=O)(=O)c1ccc2nc(NC(=O)c3ccc(N4C(=O)CCC4=O)cc3)sc2c1	6.3
Cc1ccc(NC(=O)COc2ccccc2CNC(C)(C)CC(C)(C)C)cc1	-22.7
CC1CC(C)CN(c2ccc(-n3cnnn3)cc2[N+](=O)[O-])C1 (stereo not shown)	-18.4
Cc1ccc(NC(=O)C2OCCc3ccccc32)cc1C (stereo not shown)	-3.78

SMILES	hERG current change (%, negative = inhibition) at 10uM [%]
COc1ccc(/C=N/Nc2nc3ccccc3o2)cc1OC	13.3
Cc1cc(C)cc(NC(=O)C2CCC(CNC(=O)[C@@H]3Cc4ccccc4CN3)CC2)c1 (stereo partly shown)	0.322
Cc1ccc(C(OCC(O)CN2CCCCC2)c2ccccc2)cc1 (stereo not shown)	-86.6
Cc1ccc(S(=O)(=O)N2CCOCC2)cc1C(=O)NCc1ccccc1CN1CCCC1	-53
Cn1c(=O)c2c(nc(NC3CCCCC3)n2Cc2ccccc2)n(C)c1=O	14.2
CN1CCN(c2nc(N)cc(=O)[nH]2)CC1	15.2
COc1cccc(CN2CCN(C3CCN(c4ccccc4C)CC3)CC2CCO)c1 (stereo not shown)	-66.2
COc1ccccc1NC(=O)Cn1cnc2sc(C(=O)Nc3cc(OC)c(OC)c(OC)c3)c(C)c2c1=O	27.8
N#Cc1ccc(CN2CCN(CC(=O)NCCc3ccc(Cl)cc3Cl)CC2)cc1	-68.8
Oc1ccccc1-c1nc(NCC2CCCO2)c2ccccc2n1 (stereo not shown)	19
Cc1cccc(NC(=O)CSc2nnc(CNC(=O)c3ccco3)n2C)c1C	-17.3
O=S(=O)(NCC(c1cccnc1)N1CCN(Cc2ccccc2)CC1)c1ccc(F)cc1 (stereo not shown)	-65
Cl.O=C(NCCCn1ccnc1)c1ccc(N2CCCCCC2)c([N+](=O)[O-])c1	-64
C=CCNc1nc(Nc2ccc([N+](=O)[O-])cc2)nc(OC)n1	-14.1
COc1ccc([C@@H]2[C@H]3C(=O)N(c4cccc(C(F)(F)F)c4)C(=O)[C@H]3ON2C)cc1	-12.1
C=CCSc1nc2ccsc2c(=O)n1-c1cccnc1	-8.97
CCN(CC)S(=O)(=O)c1ccc(NC(=O)c2cccc3c2C(=O)N(CCOC)C3)cc1	-1.36
COc1ccc(OCC(O)CN2CCC(CN3C(=O)c4cccc5cccc(c45)C3=O)CC2)cc1.Cl (stereo not shown)	-59.1
COc1ccc(Nc2nc(Nc3ccc(OC)cc3OC)nc(N3CCN(C)CC3)n2)c(OC)c1	-22.6
CCn1c(SCC(=O)N/N=C/C=C/c2ccco2)nnc1-c1ccccc1	-34.7
Cc1cc(C)cc(OCC(=O)NNC(=O)c2cc(C)[nH]n2)c1	13.9

SMILES	hERG current change (%, negative = inhibition) at 10uM [%]
COc1cccc(NC(=O)c2cccnc2)c1	11.2
O=C(Nc1ccccc1)c1cc(-n2cnnc2)ccc1Cl	9.46
Cc1c(NC(=O)c2ccco2)cccc1C(=O)NN1C(=O)c2ccccc2C1=O	16.4
COC(=O)c1ccccc1NC(=O)N1CCN(C/C=C/c2ccccc2)CC1	-45.1
Cc1cccn2c(=O)c(/C=C(\C#N)S(=O)(=O)c3ccccc3)c(N3CCCCC3)nc12	9.28
CCc1nnc(NS(=O)(=O)c2ccc(Nc3ccc([N+](=O)[O-])c4nonc34)cc2)s1	46.6
CCc1ccc(/C=N/NC(=O)c2cc(-c3ccccc3OC)nc3ccccc23)s1	9.69
CN(CCCNC(=O)CSc1cc(=O)n(C)c2ccc(Cl)cc12)Cc1ccccc1	-61.2
CCOC(=O)C(C)NC(=O)c1cn(-c2ccc(OC)cc2)c(=O)c2ccccc12 (stereo not shown)	5.7
CCc1c(C)sc(NC(=O)OC)c1C(=O)N1CCCCC1	-4.94
COc1ccc(Nc2cc(C)c3ccccc3n2)cc1	4.57
COc1cccc(CN2CCN(Cc3ccc(O)c(OC)c3)CC2CCO)c1 (stereo not shown)	-5.76
COc1ccc(CCC(C)NCCc2ccc(Cl)cc2Cl)cc1 (stereo not shown)	-71.8
Cc1ccc(-c2nnc(Nc3ccccc3)c3ccccc23)cc1S(=O)(=O)NCC1CCCO1 (stereo not shown)	-40.5
CN1CCN(C(CNS(=O)(=O)c2ccc(F)cc2)c2cccnc2)CC1 (stereo not shown)	-7.43
CC(C)N(CCNC(=O)COc1ccc2oc3c(c2c1)CCCC3)C(C)C	-73.3
Cc1cccc(OCc2n[nH]c(=S)n2Cc2ccccc2)c1	11.8
O=C(NCCCCc1ccccc1)c1ccccc1Cl	-9.21
CC(C)(C)c1cc(CN2CCCCC2)cc(C(C)(C)C)c1O	-50.7
